We go through twelve compounds from PubChem BioAssay (NCATS).

A short description of experiment [1]: qHTS of pediatric cancer cell lines to identify multiple opportunities for drug repurposing: Primary screen for SJ-GBM2 cells (AID 1347091). Further: potency means the concentration at half of the fitted maximal effect. In a few lines:
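Viability measured as metabolically active cells via CellTiter-Glo luminescence following 48 hours of compound exposure, 11-point dilutions in confirmatory testing. 500-1,000 cells/well plated 5 hours before dosing; controls were DMSO and 2.3 µM bortezomib.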
For orientation: Quantitative high-throughput screening tests each substance at several concentrations.

Experiment [2] can be described thus: qHTS of pediatric cancer cell lines to identify multiple opportunities for drug repurposing: Primary screen for A673 cells (AID 1347092). Further: nearly all actives have a fitted effect of over 45% in size. Further: potency means the concentration at half of the fitted maximal effect. In a few lines:
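Cells are plated, rested 5 h, dosed by pintool, incubated 48 h, then lysed with CellTiter-Glo and read by luminescence. DMSO is the neutral control; bortezomib at 2.3 uM final is the positive control.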

Experiment [3] is described as follows: qHTS of pediatric cancer cell lines to identify multiple opportunities for drug repurposing: Primary screen for SK-N-MC cells (AID 1347093). Further: potency means the concentration at half of the fitted maximal effect. In a few lines: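 Metabolically active cells were quantified by ATP-dependent luminescence (CellTiter-Glo, 15 min at room temperature) following 48 h treatment. Cells had been plated at 500-1,000 per well and settled for 5 h beforehand.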

The nature of experiment [4]: qHTS of pediatric cancer cell lines to identify multiple opportunities for drug repurposing: Primary screen for BT-37 cells (AID 1347094). Further: potency means the concentration at half of the fitted maximal effect. In a few lines:
(§1)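 Viability was measured as metabolically active cells after 48 hours of treatment, read by CellTiter-Glo luminescence. Compounds were tested at multiple final concentrations, giving concentration-response curves.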

Experiment [5] can be described thus: qHTS of pediatric cancer cell lines to identify multiple opportunities for drug repurposing: Primary screen for NB-EBc1 cells (AID 1347095). Further: potency means the concentration at half of the fitted maximal effect. In a few lines: as §1
Experiment [6] in a line: qHTS of pediatric cancer cell lines to identify multiple opportunities for drug repurposing: Primary screen for U-2 OS cells (AID 1347096). Further: nearly all actives have a fitted effect of over 50% in size. Further: potency means the concentration at half of the fitted maximal effect. An outline of the steps: (§2)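 Viability after 48 h compound treatment at 37C, 500-1,000 cells/well, read as ATP luminescence with CellTiter-Glo. Primary screens used 11-point (MIPE, 0.78 nM-46 µM) or 8-point (NPC, 0.59 nM-46 µM) final concentrations; follow-up screens used 11-point dilutions.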

Experiment [7] can be described thus: qHTS of pediatric cancer cell lines to identify multiple opportunities for drug repurposing: Primary screen for Saos-2 cells (AID 1347097). Further: nearly all actives have a fitted effect of over 40% in size. Further: potency means the concentration at half of the fitted maximal effect. In a few lines:
as §1

Experiment [8] is described as follows: qHTS of pediatric cancer cell lines to identify multiple opportunities for drug repurposing: Primary screen for SK-N-SH cells (AID 1347098). Further: nearly all actives have a fitted effect of over 65% in size. Further: potency means the concentration at half of the fitted maximal effect. In a few lines: (§3)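 Cells (500-1,000/well) rested 5 h, then received compounds for 48 h; metabolically active cells were measured by CellTiter-Glo luminescence. Final concentrations spanned up to 46 µM (MIPE, 11-point) or 0.59 nM-46 µM (NPC, 8-point) in primary screens, 11-point in follow-ups.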

Experiment [9] can be described thus: qHTS of pediatric cancer cell lines to identify multiple opportunities for drug repurposing: Primary screen for NB1643 cells (AID 1347099). Further: nearly all actives have a fitted effect of over 50% in size. Further: potency means the concentration at half of the fitted maximal effect. In a few lines:
as §1

The nature of experiment [10]: qHTS of pediatric cancer cell lines to identify multiple opportunities for drug repurposing: Primary screen for LAN-5 cells (AID 1347100). Further: potency means the concentration at half of the fitted maximal effect. In a few lines:
as §2

The nature of experiment [11]: qHTS of pediatric cancer cell lines to identify multiple opportunities for drug repurposing: Primary screen for BT-12 cells (AID 1347101). Further: nearly all actives have a fitted effect of over 25% in size. Further: potency means the concentration at half of the fitted maximal effect. In a few lines: as §3
Experiment [12] is described as follows: qHTS of pediatric cancer cell lines to identify multiple opportunities for drug repurposing: Primary screen for Rh18 cells (AID 1347102). Further: nearly all actives have a fitted effect of over 65% in size. Further: potency means the concentration at half of the fitted maximal effect. In a few lines: as §2
Experiment [13] is described as follows: qHTS of pediatric cancer cell lines to identify multiple opportunities for drug repurposing: Primary screen for OHS-50 cells (AID 1347103). Further: nearly all actives have a fitted effect of over 40% in size. Further: potency means the concentration at half of the fitted maximal effect. An outline of the steps:
as §3

Experiment [14] can be described thus: qHTS of pediatric cancer cell lines to identify multiple opportunities for drug repurposing: Primary screen for RD cells (AID 1347104). Further: nearly all actives have a fitted effect of over 55% in size. Further: potency means the concentration at half of the fitted maximal effect. An outline of the steps: as §1
Experiment [15] in a line: qHTS of pediatric cancer cell lines to identify multiple opportunities for drug repurposing: Primary screen for MG 63 (6-TG R) cells (AID 1347105). Further: nearly all actives have a fitted effect of over 50% in size. Further: potency means the concentration at half of the fitted maximal effect. In a few lines: as §1
The nature of experiment [16]: qHTS of pediatric cancer cell lines to identify multiple opportunities for drug repurposing: Primary screen for control Hh wild type fibroblast cells (AID 1347106). Further: nearly all actives have a fitted effect of over 55% in size. Further: potency means the concentration at half of the fitted maximal effect. An outline of the steps: as §2
Experiment [17] in a line: qHTS of pediatric cancer cell lines to identify multiple opportunities for drug repurposing: Primary screen for Rh30 cells (AID 1347107). Further: series mostly up to about 46 µM; nearly all actives have a fitted effect of over 75% in size. An outline of the steps:
as §2

Experiment [18] can be described thus: qHTS of pediatric cancer cell lines to identify multiple opportunities for drug repurposing: Primary screen for Rh41 cells (AID 1347108). Further: nearly all actives have a fitted effect of over 70% in size. Further: potency means the concentration at half of the fitted maximal effect. In a few lines: as §1
Experiment [19] can be described thus: qHTS of pediatric cancer cell lines to identify multiple opportunities for drug repurposing: Confirmatory screen for NB1643 cells (AID 1347109). Further: nearly all actives have a fitted effect of over 45% in size. Further: potency means the concentration at half of the fitted maximal effect. An outline of the steps:
as §2

Experiment [20] is described as follows: qHTS of pediatric cancer cell lines to identify multiple opportunities for drug repurposing: Confirmatory screen for SK-N-MC cells (AID 1347111).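 Further: potency means the concentration at half of the fitted maximal effect; cells exposed to compound for 48 h before the readout; nearly all actives have a fitted effect of over 70% in size.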 An outline of the steps: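 SK-N-MC cells at 500-1,000 cells/well in growth media were pre-incubated 5 h, then exposed to compounds at 11-point dilutions for 48 h at 37 degrees C, 5% CO2. Viability was read as CellTiter-Glo luminescence.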

Where “and” joins values, the source holds several entries; their conditions need not be identical. Equal values may be shown once. Results filed as inconclusive are left out. Calls of active or inactive are those of the source. The call rests on the fitted dose curve; in most records, active means well fitted curve in the direction sought with a large enough effect; inconclusive means small, poorly fitted or top-dose-only effect, or another doubt; inactive means no such curve, though single readings can be large; an effect the other way counts as inactive or inconclusive.

On to `Cc1cc2c(s1)Nc1ccccc1N=C2N1CCN(C)CC1`, for which the Potency result in experiment [1], in [2], in [3], in experiment [4], in experiment [5] and in experiment [6] was “inactive” each time. In addition, the Potency result in experiment [7], in experiment [8], in [9], in experiment [10], in experiment [11] and in experiment [12] was “inactive” in each case. The Potency entry in [13], in experiment [14], in experiment [15], in experiment [16], in experiment [17] and in experiment [18] was “inactive” each time.

Take `COCCCOc1ccnc(CS(=O)c2nc3ccccc3[nH]2)c1C` (configuration not stated): the Potency result in experiment [1], in [2], in experiment [3], in experiment [4], in experiment [5] and in experiment [6] was “inactive” in each case. Moreover, the Potency entry in [7], in [8], in [9], in experiment [10], in experiment [11] and in [12] was “inactive” in each case. Moreover, the Potency entry in [13], in experiment [14], in [15], in experiment [16], in experiment [17] and in [18] was “inactive” each time.

On to `Nc1cccc2c1CN(C1CCC(=O)NC1=O)C2=O` (configuration not stated), for which the Potency entry in experiment [1], in [2], in [3], in [4], in experiment [5] and in [6] was “inactive” in each case. In addition, the Potency result in experiment [7], in experiment [8], in experiment [9], in [10], in experiment [11] and in [12] was “inactive” each time. The Potency result in experiment [13], in experiment [14], in [15], in experiment [16], in experiment [17] and in experiment [18] was “inactive” throughout.

In the case of `Nc1ncn([C@H]2C[C@H](O)[C@@H](CO)O2)c(=O)n1`, the Potency entry in [1], in experiment [2], in [3], in [4], in experiment [5] and in experiment [6] was “inactive” in each case. In addition, the Potency result in [7], in experiment [8], in experiment [9], in experiment [10], in experiment [11] and in experiment [12] was “inactive” throughout. Further, the Potency result in experiment [13], in [15], in [16], in experiment [17], in [18] and in [19] was “inactive” throughout.

For `CC(=O)Nc1ccc(O)cc1`, the Potency entry in experiment [1], in [2], in experiment [3], in experiment [4], in experiment [5] and in experiment [6] was “inactive” in each case. The Potency result in [7], in experiment [8], in [9], in experiment [10], in [11] and in experiment [12] was “inactive” throughout. The Potency entry in experiment [13], in experiment [14], in experiment [15], in experiment [16], in [17] and in [18] was “inactive” in each case.

As for `NS(=O)(=O)c1cc(C(=O)O)c(NCc2ccco2)cc1Cl`, the Potency entry in [1], in [2], in experiment [3], in experiment [4], in [5] and in experiment [6] was “inactive” each time. The Potency entry in experiment [7], in experiment [8], in experiment [9], in experiment [10], in experiment [11] and in experiment [12] was “inactive” in each case. Besides, the Potency result in experiment [13], in experiment [14], in experiment [15], in experiment [16], in [17] and in experiment [18] was “inactive” in each case.

`COc1ccc2cc([C@H](C)C(=O)O)ccc2c1`: the Potency result in experiment [1], in experiment [2], in [3], in experiment [4], in experiment [5] and in experiment [6] was “inactive” in each case. Also, the Potency result in experiment [7], in [8], in experiment [9], in [10], in experiment [11] and in experiment [12] was “inactive” each time. In addition, the Potency entry in [13], in experiment [14], in experiment [15], in [16], in [17] and in experiment [18] was “inactive” throughout.

On to `CC1(C)C(=O)N(CCN2CCC(C(=O)c3ccc(F)cc3)CC2)c2ccccc21`, for which the Potency result in experiment [1], in experiment [2], in experiment [4], in experiment [5], in [6] and in [7] was “inactive” in each case. Also, the Potency entry in [10], in experiment [12], in experiment [13], in experiment [14], in [15] and in experiment [16] was “inactive” each time. The Potency entry in [17] and in experiment [18] was “inactive” throughout. Besides, the results for the Potency in experiment [3] and in [20] were 10.5 µM (active) and 3.29 µM (active), respectively.

With `O=C(O)c1cccnc1Nc1cccc(C(F)(F)F)c1`, the Potency result in experiment [1], in [2], in experiment [4], in [5], in [6] and in experiment [7] was “inactive” in each case. The Potency result in experiment [8], in [9], in experiment [10], in experiment [11], in experiment [12] and in experiment [13] was “inactive” each time. In addition, the Potency result in [14], in [15], in experiment [16], in experiment [17] and in experiment [18] was “inactive” each time. In experiment [3], the Potency was 26.6 µM (active).

`CN(C)CCc1c[nH]c2ccc(Cn3cncn3)cc12`: the Potency entry in experiment [1], in experiment [2], in experiment [3], in experiment [5], in [6] and in experiment [8] was “inactive” throughout. Further, the Potency result in experiment [9], in experiment [10], in [12], in [13], in experiment [14] and in [16] was “inactive” each time. In addition, the Potency entry in experiment [17] and in experiment [18] was “inactive” throughout. The Potency in experiment [4] is 19.3 µM (active); in experiment [7], 11.8 µM (active).

For `CCOC(=O)c1c(C)n(C)c2ccc(O)cc12`, the Potency entry in experiment [1], in experiment [2], in experiment [3], in experiment [4], in experiment [5] and in experiment [6] was “inactive” each time. Also, the Potency entry in [7], in experiment [8], in experiment [9], in experiment [10], in experiment [11] and in [12] was “inactive” each time. The Potency entry in experiment [13], in experiment [14], in experiment [15], in [16], in experiment [17] and in experiment [18] was “inactive” each time.

Take `CCN(CC)C(=S)SSC(=S)N(CC)CC`: the Potency in [1] was 4.69 µM (active); in experiment [2] it was 11.8 nM (active) and 19.7 nM (active); in experiment [3] it was 18.7 nM (active) and 49.5 nM (active) and 119 nM (active); in experiment [4], 24.3 nM (active) and 815 nM (active); in [5] it was 11.8 nM (active) and 31.3 µM (active); in experiment [6], 74.3 nM (active). The Potency in experiment [7] was 13.2 nM (active) and 62.4 nM (active) and 211 nM (active); in experiment [8], 114 nM (active); in experiment [9], 83.3 nM (active) and 124 nM (active) and 668 nM (active); in experiment [10], 23.5 nM (active) and 39.4 nM (active); in experiment [11], 15.3 nM (active) and 72.7 nM (active) and 174 nM (active); in experiment [12] it was 33.2 nM (active) and 70 nM (active) and 376 nM (active). Also, the Potency in experiment [13] was 43.2 nM (active); in experiment [14], 11.8 nM (active) and 35.1 nM (active) and 150 nM (active); in [15], 37.2 nM (active); in experiment [16], 166 nM (active) and 111 nM (active) and 1.19 µM (active); in [18], 13.2 nM (active) and 70 nM (active); in experiment [19], 8.27 µM (active).
